Assay results: PubChem BioAssay AID493054 (Broad Institute, 2011)
Entries with a potency or affinity are not part of this list. Activity calls are given as the source filed them.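 Rule for the calls: active = viability loss with fitted half-maximal dose at most ten times the highest valid dose tested; inconclusive = flat viability loss between 30 and 70%, or poor curve fit; inactive = the rest, including flat curves or rising signal.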

Assay: BJeH cell viability loss – BJeH cells, dry powder, counter-screen for Ras selective lethality project, dose response (AID 493054)
Settings: BJeH fibroblasts viability, Alamar Blue fluorescence, 48 h; series mostly up to 45 µM; activity change, negative = viability loss: at the top concentration

| SMILES | activity change, negative = viability loss |
| --- | --- |
| COCC(=O)N(c1ccc(OC)c(Cl)c1)C(C(=O)NCCc1ccccc1)c1cccs1 (centres undefined) | -1.47% (inactive) |
| O=C(c1[nH]ncc1[N+](=O)[O-])N1CCN(C(c2ccccc2)c2ccccc2)CC1 | 8.38% (inactive) |
| CCC(=O)N(c1ccc(OC)c(Cl)c1)C(C(=O)NCCc1ccccc1)c1cccs1 (centres undefined) | 1.23% (inactive) |
| COc1ccc(N(C(=O)CO)C(C(=O)NCCc2ccccc2)c2cccs2)cc1Cl (centres undefined) | 4.07% (inactive) |
